Rows were chosen to be rich in hits. Some 1.9% of all compounds tested hit in one or more screens of this group.
PKA inh: inhibitors of human PKA kinase activity, primary screen, biochemical, ATP-depletion luminescence, Kemptide substrate; cAMP-dependent protein kinase catalytic subunit alpha (Homo sapiens), P17612; PKA Kemptide phosphorylation, Kinase-Glo ATP luminescence; inhibition, % at 6 µM; 65,000 compounds, 0.1% hits;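 active means inhibition above the screen-wide mean inhibition plus 3 SD, cut at about 21% in these data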
JNK3 blocker: JNK3 kinase activity inhibitors, primary screen, biochemical, human, purified enzyme; inhibition, % at 8 µM; 60,000 compounds, 0.61% hits; Mitogen-activated protein kinase 10 (Homo sapiens), P53779; HTS; in the data active means inhibition above about 17%
Jurkat tox 60K: cytotoxicity toward Jurkat T cells, primary screen, cytotoxicity control, cell-based, Jurkat E6.1, 60K MLSMR library; Jurkat E6.1 viability, ATP luminescence, 48 h; inhibition, % at 4 µM; 56,000 compounds, 1.2% hits; AID 463, 2006;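 active means inhibition above the mean inhibition of all tested compounds plus 3 SD, cut at about 28% in these data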
ROCK2 blocker: inhibitors of human ROCK2 kinase, primary screen, biochemical, high-throughput, luminescence | Rho-associated protein kinase 2 (Homo sapiens), O75116 | purified ROCK2, Kinase-Glo ATP depletion luminescence | inhibition, % at 6 µM | 60,000 compounds, 0.35% hits;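 active means inhibition above the screen-wide mean inhibition plus 3 SD, cut at about 18% in these data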
Hsp90 inh: tumor Hsp90 inhibitors, primary screen, cell lysate, fluorescence polarization, NCI-N417 lysate; Heat shock protein HSP 90-alpha (Homo sapiens), P07900; inhibition, % at 30 µM; Cy3B-geldanamycin FP displacement; 64,000 compounds, 0.35% hits; AID 429, 2006;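 active means inhibition above 50%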
Numbers stand for hits; i = inactive; nt = not tested or not shown.

SMILES	PKA inh	JNK3 blocker	Jurkat tox 60K	ROCK2 blocker	Hsp90 inh
COc1cc(CC(=O)Nc2ncc(C)s2)cc(OC)c1OC	i	42	i	i	i
COc1cc(C(=O)Nc2cccc(-c3nncn3C)c2)cc(OC)c1OC	i	i	i	i	i
CCOC(=O)c1[nH]c(C)c(C(=O)N2CCc3ccccc32)c1C	i	i	97	i	i
CCS(=O)(=O)c1ccc(S(=O)(=O)CC)s1	i	i	i	i	i
c1ccc(/N=C2\N=C(Nc3ccccn3)c3ccccc32)nc1	i	i	50	i	i
COC(=O)c1ccc(CN2CCN(Cc3ccc(C(=O)OC)o3)CC2)o1	i	i	i	i	i
O=C1C(C=NCc2cccnc2)=C(O)c2ccccc21	i	28	i	i	i
Cc1ccc(C)c(S(=O)(=O)Nc2ccc3scnc3c2)c1	i	i	92	i	i
COc1cc(C(=O)CSc2nncn2C)cc(OC)c1OC	i	i	i	i	i
O=C(Oc1cccc2c(=O)[nH]ccc12)c1ccccc1	i	i	i	18	i
COc1ccc(S(=O)(=O)N2CCOCC2)cc1C(=O)Nc1cc(C)on1	i	i	i	i	i
O=C(COC(=O)CSCC(=O)N1CCCCC1)Nc1ccc(Cl)cc1	i	i	i	i	i
COc1ccc(OCc2nnc(SC(C)C(=O)Nc3nccs3)n2-c2ccccc2)cc1 (stereo not given)	i	i	i	i	i
C=CCN1C(=O)CSC1=Nc1cccc(O)c1	i	nt	nt	nt	i
O=C(c1coc2ccc(O)cc12)C1CC1	i	i	i	i	i
O=C(Nc1ccc(S(=O)(=O)Nc2cnc3ccccc3n2)cc1)c1ccc(Br)o1	i	i	i	i	i
O=C(O)CN(CCN(CC(=O)O)CC(=O)O)CCN(CC(=O)O)CC(=O)O	nt	nt	nt	nt	i
CCN(Cc1ccncc1)S(=O)(=O)c1ccc(C(C)=O)cc1	i	i	30	i	i
Cc1ccc(-n2ncc3c2ncn2c(-c4ccncc4)nnc32)cc1	i	i	i	i	i
CCCCn1c2c(c(=N)c3c1CCC3)CCC2	i	i	69	i	i
Cc1oc2c(O)c(O)ccc2c(=O)c1-c1ccccc1	i	i	i	i	70
Cn1cc(/C(Cc2ccccc2)=N\O)c2ccccc21	i	i	59	i	i
O=C(NCCc1ccccc1)c1cnn2c(C(F)F)cc(C3CC3)nc12	i	i	i	i	i
Cc1cccc(N2CCN(c3cccc(C)c3)C2c2cccnc2)c1	i	i	94	i	i
COC(=O)c1ccccc1NC(=O)COC(=O)c1ccco1	i	21	i	i	i
SMILES	PKA inh	JNK3 blocker	Jurkat tox 60K	ROCK2 blocker	Hsp90 inh
CC(C)C[C@H](NC(=O)C1OC1C(=O)O)C(=O)NCCCCN=C(N)N (stereo not given in full)	nt	nt	nt	nt	i
O=C(O)CCn1c(=O)[nH]c2ccccc2c1=O	i	i	i	i	i
C[n+]1cc2c3c(ccc2c2ccc4cc5c(cc4c21)OCO5)OCO3	nt	nt	nt	nt	i
c1csc(-c2cnc3ccccc3n2)c1	i	25	i	i	i
COc1ccc(OC)c(C(=O)c2coc3ccc(O)cc23)c1	i	18	i	i	i
COc1ccccc1N1CCN(C(=O)c2cnn3cccnc23)CC1	i	i	i	i	i
O=C(CCN1CCCCC1)Nn1c(=S)[nH]c2ccccc2c1=O	i	i	i	i	i
COc1ccc(CC(=O)Nc2cccc(-c3nnc(-c4ccccc4)o3)c2)cc1OC	i	i	33	i	i
COC(=O)c1ccc(CSc2nc3ccccc3c(=O)n2Cc2ccco2)o1	i	i	i	i	i
N[C@@H](COP(=O)(O)O)C(=O)O	nt	nt	nt	nt	i
Fc1cccc2sc(Nc3nnc(-c4ccco4)o3)nc12	i	i	i	i	i
Cn1ncc2c1ncn1nc(CCc3ccccc3)nc21	i	i	i	i	i
CNc1nc2c(c(=O)n(C)c(=O)n2C)n1Cc1ccccc1	i	i	45	i	i
COc1cc(NCCCN)c2ncccc2c1	nt	nt	nt	nt	i

Screening results from PubChem BioAssay.
